# Results filed as inconclusive are left out. Where a call stands in place of a potency, no number is given. A number with no mark means an inactive call. Activity calls are given as the source filed them. Calls follow the shape of the dose curve; as a rule, active = well fitted curve in the direction sought with a large enough effect in the repeat runs; inconclusive = weak or mixed curves; inactive = no such curve, though single readings can be large; an effect the other way counts as inactive or inconclusive.
# How the values were obtained:
# [1] = target: Cytochrome P450 1A2 (Homo sapiens) (UniProt P05177); assay: Cytochrome P450 Family 1 Subfamily A Member 2 (CYP1A2) small molecule antagonists: luciferase reporter qHTS assay (AID 1671199); as to activity change, negative = inhibition: series mostly up to about 120 µM
# Method in brief: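 Human CYP1A2 activity measured with a P450-Glo proluciferin substrate; compounds in DMSO preincubated 10 min at room temperature with enzyme-substrate mix, then NADPH regeneration system added for 1 h. Luciferin detection reagent, 20 min, luminescence read.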
# [2] = target: Voltage-gated inwardly rectifying potassium channel KCNH2 (Homo sapiens) (UniProt Q12809); assay: Human Ether-a-go-go-Related Gene (hERG) channel small molecule antagonists: fluorescence cell-based qHTS assay (AID 1671200);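 as to activity change, negative = inhibition: hERG-expressing U2OS cells given a thallium stimulus after FluxOR II dye loading; series mostly up to about 77 µM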
# Method in brief: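 Quantitative HTS in hERG-U2OS cells: thallium entry through the channel reports activity, read as continuous 480/540 nm fluorescence over 2 min after stimulus addition.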
# [3] = target: Cytochrome P450 3A4 (Homo sapiens) (UniProt P08684); assay: Cytochrome P450 Family 3 Subfamily A Member 4 (CYP3A4) small molecule antagonists: luciferase reporter qHTS assay (AID 1671201); as to activity change, negative = inhibition: series mostly up to about 120 µM
# Method in brief: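 Inhibition of CYP3A4 is measured as loss of light: the enzyme converts a proluciferin substrate to luciferin, detected luminescently. Reaction ran 1 h at room temperature with NADPH regeneration after a 10 min compound preincubation.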
# Also: nearly all actives have a fitted effect of over 50% in size.
# Potency is read from the fitted curve at half-maximal effect.
# Chain of Cytochrome P450 1A2 (Homo sapiens) (P05177 whole entry, looked up): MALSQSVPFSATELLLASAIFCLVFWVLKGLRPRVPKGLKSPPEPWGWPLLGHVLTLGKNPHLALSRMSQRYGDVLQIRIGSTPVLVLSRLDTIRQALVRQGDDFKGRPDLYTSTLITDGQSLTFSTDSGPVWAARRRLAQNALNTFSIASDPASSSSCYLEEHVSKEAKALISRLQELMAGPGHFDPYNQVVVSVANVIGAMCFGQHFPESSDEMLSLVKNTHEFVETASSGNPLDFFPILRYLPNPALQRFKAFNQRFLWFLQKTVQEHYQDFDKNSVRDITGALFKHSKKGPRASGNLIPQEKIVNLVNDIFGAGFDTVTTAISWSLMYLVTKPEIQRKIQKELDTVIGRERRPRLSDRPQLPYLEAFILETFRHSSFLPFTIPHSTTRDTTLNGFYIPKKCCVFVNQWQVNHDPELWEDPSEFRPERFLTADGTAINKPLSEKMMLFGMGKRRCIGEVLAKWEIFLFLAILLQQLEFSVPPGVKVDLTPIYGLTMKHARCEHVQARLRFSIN
# Chain of Cytochrome P450 3A4 (Homo sapiens) (P08684 whole entry, looked up): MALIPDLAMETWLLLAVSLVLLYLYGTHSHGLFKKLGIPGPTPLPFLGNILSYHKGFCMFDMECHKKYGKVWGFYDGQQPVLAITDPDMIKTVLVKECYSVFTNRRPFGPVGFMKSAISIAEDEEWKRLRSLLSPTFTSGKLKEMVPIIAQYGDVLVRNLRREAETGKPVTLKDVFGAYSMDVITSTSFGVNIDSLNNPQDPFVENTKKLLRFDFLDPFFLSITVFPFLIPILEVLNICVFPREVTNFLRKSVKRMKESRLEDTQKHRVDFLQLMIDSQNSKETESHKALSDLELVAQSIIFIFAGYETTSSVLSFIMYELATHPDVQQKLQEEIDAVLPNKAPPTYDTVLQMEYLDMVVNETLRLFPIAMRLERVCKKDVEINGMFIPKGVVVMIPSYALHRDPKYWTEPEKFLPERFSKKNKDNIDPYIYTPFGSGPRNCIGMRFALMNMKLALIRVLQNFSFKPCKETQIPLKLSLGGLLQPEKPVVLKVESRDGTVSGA
# Chain of Voltage-gated inwardly rectifying potassium channel KCNH2 (Homo sapiens) (Q12809 whole entry, looked up): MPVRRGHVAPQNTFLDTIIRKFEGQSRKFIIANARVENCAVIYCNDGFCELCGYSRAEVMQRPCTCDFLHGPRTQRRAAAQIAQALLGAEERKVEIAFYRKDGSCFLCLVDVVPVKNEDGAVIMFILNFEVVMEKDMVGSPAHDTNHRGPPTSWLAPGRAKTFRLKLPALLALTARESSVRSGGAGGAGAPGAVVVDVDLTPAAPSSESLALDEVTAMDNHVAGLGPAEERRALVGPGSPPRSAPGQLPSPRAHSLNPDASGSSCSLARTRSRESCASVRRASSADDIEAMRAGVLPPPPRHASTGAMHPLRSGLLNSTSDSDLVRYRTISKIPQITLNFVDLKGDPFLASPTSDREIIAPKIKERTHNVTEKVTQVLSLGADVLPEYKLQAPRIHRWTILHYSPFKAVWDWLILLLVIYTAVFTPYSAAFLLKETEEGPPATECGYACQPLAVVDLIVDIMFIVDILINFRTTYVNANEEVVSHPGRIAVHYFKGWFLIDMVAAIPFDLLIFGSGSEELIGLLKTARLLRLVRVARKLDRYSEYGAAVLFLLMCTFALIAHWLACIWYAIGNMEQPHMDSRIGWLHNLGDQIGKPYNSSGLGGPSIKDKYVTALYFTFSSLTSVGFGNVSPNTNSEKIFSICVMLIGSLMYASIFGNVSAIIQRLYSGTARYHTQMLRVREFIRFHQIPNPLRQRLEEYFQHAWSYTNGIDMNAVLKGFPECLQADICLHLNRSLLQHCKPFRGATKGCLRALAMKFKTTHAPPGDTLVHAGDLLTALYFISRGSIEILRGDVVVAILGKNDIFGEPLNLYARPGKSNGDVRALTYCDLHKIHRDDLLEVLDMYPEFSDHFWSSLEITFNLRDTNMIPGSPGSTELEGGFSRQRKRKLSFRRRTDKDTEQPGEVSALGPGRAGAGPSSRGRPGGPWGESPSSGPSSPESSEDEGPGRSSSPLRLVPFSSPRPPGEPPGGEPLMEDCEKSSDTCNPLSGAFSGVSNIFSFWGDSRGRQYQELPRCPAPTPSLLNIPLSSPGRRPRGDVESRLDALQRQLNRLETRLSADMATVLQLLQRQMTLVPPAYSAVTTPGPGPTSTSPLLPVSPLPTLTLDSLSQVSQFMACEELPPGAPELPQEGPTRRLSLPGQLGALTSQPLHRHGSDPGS
smiles,measurement,setting,value
C=C(C)C(=O)OCCC[Si](Cl)(Cl)Cl,Potency,[1],inactive
same,Potency,[2],inactive
same,Potency,[3],12.7 µM (active)
O=S(=O)(O)CCCN1CCOCC1,Potency,[1],inactive
same,Potency,[2],inactive
same,Potency,[3],inactive
CN(C)c1ccc(N=Nc2ccccc2C(=O)O)cc1,Potency,[1],25.2 µM (active)
same,Potency,[2],inactive
same,Potency,[3],inactive
[O]=[Zr],Potency,[1],35.4 µM (active)
same,Potency,[2],inactive
same,Potency,[3],inactive
CO[Si](CCCNCCNCCN)(OC)OC,Potency,[1],inactive
same,Potency,[2],inactive
same,Potency,[3],inactive
CCc1cccc(C)c1,Potency,[1],inactive
same,Potency,[2],inactive
same,Potency,[3],inactive
C=CC(=O)OCC(O)COc1ccccc1 (centres undefined),Potency,[1],35.6 µM (active)
same,Potency,[2],inactive
same,Potency,[3],inactive
CCC(C)(C)c1cc(O)c(C(C)(C)CC)cc1O,Potency,[1],inactive
same,Potency,[2],inactive
same,Potency,[3],inactive
CC1=CP(=O)(c2ccccc2)CC1 (centres undefined),Potency,[1],inactive
same,Potency,[2],inactive
same,Potency,[3],inactive
COc1ccccc1C=O,Potency,[1],inactive
same,Potency,[2],inactive
same,Potency,[3],inactive
CCOC(=O)CC(C)O (centres undefined),Potency,[1],inactive
same,Potency,[2],inactive
same,Potency,[3],inactive
Cc1cccc(N(C)C)c1,Potency,[1],inactive
same,Potency,[2],inactive
same,Potency,[3],inactive
O=C1OC(=O)c2ccc3c4c(ccc1c24)C(=O)OC3=O,Potency,[1],inactive
same,Potency,[2],inactive
same,Potency,[3],inactive
CCCCCCCCCCCCCCCCCO,"activity change, negative = inhibition",[1],6.84% [at 23.6 µM]
same,"activity change, negative = inhibition",[2],5.95% [at 15.8 µM]
same,"activity change, negative = inhibition",[3],7.87% [at 23.6 µM]
C=CC(=C)CC/C=C(\C)CCC=C(C)C,Potency,[1],15.1 µM (active)
same,"activity change, negative = inhibition",[2],-2.72% [at 15.8 µM]
same,Potency,[3],16.9 µM (active)
C=C(c1ccc(C(=O)O)cc1)c1cc2c(cc1C)C(C)(C)CCC2(C)C,Potency,[1],inactive
same,Potency,[2],inactive
same,Potency,[3],inactive
CCOC(/C=C(\C)CCC=C(C)C)OCC,Potency,[1],inactive
same,Potency,[2],inactive
same,Potency,[3],inactive
C=C(C)CCCC,Potency,[1],inactive
same,Potency,[2],inactive
same,Potency,[3],inactive
CCN(CC)c1ccc(N)cc1,Potency,[1],41 µM (active)
same,Potency,[2],25.2 µM (active)
same,Potency,[3],11.6 µM (active)
Cc1c(C(=O)O)cccc1[N+](=O)[O-],Potency,[1],inactive
same,Potency,[2],inactive
same,Potency,[3],inactive
O=C(Nc1ccc(Cl)c(Cl)c1)c1cc(Cl)cc(Cl)c1O,Potency,[1],20 µM (active)
same,Potency,[2],inactive
same,Potency,[3],17.8 µM (active)
C[Si](C)O[Si](C)C,Potency,[1],inactive
same,Potency,[2],inactive
same,Potency,[3],inactive
CC(C)(C)c1cc(CCC(=O)NCCCCCCNC(=O)CCc2cc(C(C)(C)C)c(O)c(C(C)(C)C)c2)cc(C(C)(C)C)c1O,Potency,[1],inactive
same,Potency,[2],inactive
same,Potency,[3],2.83 µM (active)
C(=C/c1ccccc1)/c1ccccc1,Potency,[1],inactive
same,Potency,[2],inactive
same,Potency,[3],inactive
O=C(O)Cc1ccc(OCCNC[C@H](O)c2ccccc2)cc1,Potency,[1],inactive
same,Potency,[2],inactive
same,Potency,[3],inactive
C[C@]12CC[C@H]3C(=CCc4cc(O)ccc43)[C@@H]1CCC2=O,Potency,[1],35.6 µM (active)
same,Potency,[2],inactive
same,Potency,[3],20 µM (active)
CCCCCCCC(OC)OC,Potency,[1],inactive
same,Potency,[2],inactive
same,Potency,[3],inactive
CCCCCCCCC(C)=O,Potency,[1],inactive
same,Potency,[2],inactive
same,Potency,[3],inactive
CC(C)c1ccccc1N,Potency,[1],inactive
same,Potency,[2],inactive
same,Potency,[3],28.3 µM (active)
CCOC(=O)CN,Potency,[1],inactive
same,Potency,[2],inactive
same,Potency,[3],inactive
OCCCc1cccnc1,Potency,[1],inactive
same,Potency,[2],inactive
same,Potency,[3],15.9 µM (active)
CCCOc1sc(C(=O)N2CCC(c3cc(CN)ccc3F)CC2)c(C)c1Br,Potency,[1],73 µM (active)
same,Potency,[2],5.65 µM (active)
same,Potency,[3],10.3 µM (active)
CC(C)CCOCCC(C)C,Potency,[1],inactive
same,Potency,[2],inactive
same,Potency,[3],inactive
Cc1cc(=O)[nH]c(=O)[nH]1,Potency,[1],inactive
same,Potency,[2],inactive
same,Potency,[3],inactive
COc1cccc(OC)c1O,Potency,[1],35.6 µM (active)
same,Potency,[2],inactive
same,Potency,[3],inactive
CCCCCCCCCCCCCc1ccccc1,Potency,[1],inactive
same,Potency,[3],inactive
CCCCCCC(C)Nc1ccc(Nc2ccccc2)cc1 (centres undefined),Potency,[1],22.4 µM (active)
same,Potency,[3],35.6 µM (active)
CCc1ccc(O)c(C(C)(C)C)c1,Potency,[1],35.6 µM (active)
same,Potency,[3],inactive
CCCC(C)CCC(C)=O (centres undefined),Potency,[1],inactive
same,Potency,[2],inactive
same,Potency,[3],inactive
CCCCOc1ccc(C(=O)CCN2CCCCC2)cc1,Potency,[1],inactive
same,Potency,[3],inactive
Cc1ccc(CCn2c3c(c4cc(Cl)ccc42)CN(C)CC3)cn1,Potency,[2],12 µM (active)
CCCCCCCCCCCCCCNCCO,Potency,[1],28.8 µM (active)
same,Potency,[3],inactive
CC(C)=CC1CC(C)CCO1 (centres undefined),Potency,[1],inactive
same,Potency,[2],inactive
same,Potency,[3],inactive
CC(=O)Oc1ccc(C2(c3ccc(OC(C)=O)cc3)Oc3ccccc3NC2=O)cc1,Potency,[1],inactive
same,Potency,[2],inactive
same,Potency,[3],inactive
COC(=O)C1=C(C)NC(C)=C(C(=O)OCCCN2CCC(c3ccccc3)(c3ccccc3)CC2)C1c1cccc([N+](=O)[O-])c1 (centres undefined),Potency,[2],1.51 µM (active)
CCC(C)C(=O)OC (centres undefined),Potency,[1],inactive
same,Potency,[2],inactive
same,Potency,[3],inactive
